Measurements as given in the supplement of paper PMC12636033.
± gives the standard deviation of the averaged measurements. In all, about 33,000 sequences were measured (“E-score (rank enrichment, -0.5 to 0.5)”: median about -0.0028, highest 2% from about 0.23 on). The list comes from a sample in which the highest values are over-represented; it also holds similar and randomly drawn sequences.

What follows are sequences tested on 2Sb-muMax20 (muMax20 with two 1,3-bis(methyl)benzene Cys staples, A13C/A17C and Q88C/A92C, C-terminal Lys) (assay: PBM 8-mer E-score (E-score (rank enrichment, -0.5 to 0.5)); higher = stronger preferential binding).
Method: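 Protein binding microarray (universal PBM chip covering all 10-mers in fixed probe flanks) with chemically synthesized human Max(13-93) bHLH-LZ analogs (not full-length Max) bearing noncanonical residues (hArg, Tha, Aib, Nle at 65) and aromatic Cys staples. Read-out per 8-mer (and its reverse complement): E-score (rank-based enrichment, -0.5 to 0.5) and Z-score of median probe intensity.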

| Sequence | PBM 8-mer E-score |
| --- | --- |
| AGTATTAT | -0.0141 ± 0.036 |
| AATTTGAT | -0.0177 ± 0.068 |
| GATTAATA | 0.258 ± 0.041 |
| AGCCCCGG | -0.0543 ± 0.054 |
| CGGCAAAG | -0.127 ± 0.016 |
| AGTAGAAA | 0.1174 ± 0.00047 |
| CAATGAGC | -0.0934 ± 0.018 |
| CAATAGAC | 0.109 ± 0.022 |
| ACGTGTTA | 0.269 ± 0.0048 |
| CGATAACG | -0.0616 ± 0.034 |
| CGAACAAG | -0.08043 ± 0.00071 |
| GATGTATA | 0.0803 ± 0.029 |
| CGGTGTAA | -0.0426 ± 0.082 |
| ACCGCCCC | 0.171 ± 0.074 |
| TCCCAACA | 0.0292 ± 0.05 |
| TCTCCCCA | 0.164 ± 0.047 |
| ACAGATTA | -0.0104 ± 0.027 |
| CAGCTGAA | -0.0746 ± 0.0082 |
| CACGTGAG | 0.186 ± 0.016 |
| GTCGTTAA | -0.133 ± 0.028 |
| CCGTGTTA | 0.0249 ± 0.014 |
| CAGTAAGC | 0.00962 ± 0.05 |
| AGTATTCC | 0.115 ± 0.061 |

| Sequence | PBM 8-mer E-score |
| --- | --- |
| ACGCGGCA | -0.1504 ± 0.0011 |
| CTAGGGGA | 0.117 ± 0.028 |
| AAATAGAG | 0.114 ± 0.056 |
| GACCCCAA | 0.129 ± 0.058 |
| ATCAGCCG | -0.223 ± 0.0056 |
| GACGTATA | 0.0136 ± 0.0084 |
| GTACCCAA | 0.153 ± 0.0022 |
| AAGGCAGA | -0.0447 ± 0.097 |
| CACACTTA | 0.15 ± 0.045 |
| ACGAGACG | 0.0104 ± 0.13 |
| CACGTGCC | 0.377 ± 0.015 |
| CTATTATA | 0.0823 ± 0.013 |
| CGATATAC | 0.156 ± 0.025 |
| ACGGTCTC | -0.174 ± 0.083 |
| CATGAGCG | -0.0614 ± 0.0046 |
| AGGGTCCC | -0.337 ± 0.0037 |
| CATTAGAA | 0.00421 ± 0.034 |
| CCTACACG | -0.0783 ± 0.048 |
| CTTACGCC | 0.0349 ± 0.067 |
| AACACTAG | 0.193 ± 0.0046 |
| AATATGGG | 0.178 ± 0.024 |
| TGTATACA | 0.259 ± 0.05 |
| CTGTTTAA | 0.0361 ± 0.028 |

| Sequence | PBM 8-mer E-score |
| --- | --- |
| CCTCTAAC | -0.122 ± 0.012 |
| ATATTAAC | 0.22 ± 0.076 |
| CCAGTGGC | -0.0927 ± 0.044 |
| AATTGAAT | 0.229 ± 0.021 |
| AGCATGCA | 0.3172 ± 0.00083 |
| CCACAACA | 0.0344 ± 0.024 |
| CGCAGTAA | 0.0928 ± 0.087 |
| AGCTGCCT | -0.1104 ± 0.00073 |
| CAATATGA | 0.159 ± 0.05 |
| CTTGTTTC | 0.169 ± 0.026 |
| AGAAACAC | 0.0175 ± 0.091 |
| GAATTATA | 0.141 ± 0.061 |
| CCTCCCCC | -0.17 ± 0.14 |
| CAAGCATC | -0.0457 ± 0.013 |
| CCTCCCGA | -0.19 ± 0.041 |
| CCCTCCCA | 0.325 ± 0.076 |
| GGGAATCA | -0.0266 ± 0.031 |
| GATGGGTA | 0.246 ± 0.021 |
| CTCGCGAA | -0.117 ± 0.028 |
| CAACCGCG | 0.0452 ± 0.028 |
| ACGCTTAC | -0.00865 ± 0.0059 |
| GAAATCAC | 0.0559 ± 0.039 |
| TATCATGA | 0.278 ± 0.02 |

| Sequence | PBM 8-mer E-score |
| --- | --- |
| ACAGCAAA | 0.0417 ± 0.047 |
| CGGCGGGC | -0.184 ± 0.073 |
| CACGCGGA | 0.28 ± 0.036 |
| GAAGGGGC | 0.128 ± 0.0016 |
| CAGGCAAG | -0.0204 ± 0.051 |
| ATTATCCA | 0.0946 ± 0.055 |
| ATTGAAGG | 6e-05 ± 0.019 |
| ACGGGTAA | 0.0152 ± 0.05 |
| CAAAACGA | 0.103 ± 0.0049 |
| GGCCCATA | -0.0795 ± 0.036 |
| CCATTCCG | -0.0949 ± 0.02 |
| TTGTACAA | 0.29 ± 0.033 |
| AAGGGTGG | 0.0428 ± 0.051 |
| CGATTCCC | 0.142 ± 0.0041 |
| CGTACCCC | 0.246 ± 0.015 |
| GTAAAGTA | 0.262 ± 0.032 |
| CAGGGGCA | 0.0503 ± 0.027 |
| CACGTGAA | 0.369 ± 0.02 |
| AATGTAAA | 0.211 ± 0.015 |
| AGCATTAT | 0.224 ± 0.0032 |
| GATGGACC | -0.139 ± 0.026 |
| ACCTTCAC | 0.016 ± 0.0064 |
| ATTGCATG | 0.13 ± 0.006 |

| Sequence | PBM 8-mer E-score |
| --- | --- |
| AACCCATA | 0.229 ± 0.016 |
| AGCCATAA | 0.0405 ± 0.0087 |
| CATGCCCG | 0.114 ± 0.033 |
| ACTTAAGT | 0.246 ± 0.033 |
| ACAACACC | 0.257 ± 0.014 |
| ATTCCGCC | 0.107 ± 0.039 |
| TCCCACCA | -0.0255 ± 0.1 |
| CGCATGCC | 0.141 ± 0.064 |
| ATCTTAAT | 0.232 ± 0.042 |
| GCCCCGCC | 0.233 ± 0.12 |
| CGAACATC | 0.0524 ± 0.0016 |
| ACTCCCCT | 0.266 ± 0.028 |
| AGGTGCGG | 0.0251 ± 0.022 |
| AGTGGGCC | -0.212 ± 0.019 |
| GGGATCCC | -0.2 ± 0.043 |
| GGGCGACC | -0.0448 ± 0.029 |
| CATGTAGC | 0.084 ± 0.043 |
| CAGGATAG | 0.0195 ± 0.012 |
| CATGTTTA | 0.239 ± 0.024 |
| AGCTCAAG | -0.0222 ± 0.065 |
| AATTGCTA | 0.268 ± 0.048 |
